Screens from PubChem.
Compounds with a hit are over-represented: about 4% of the library has one in this group of screens.
aDG glyco up: increases alpha dystroglycan glycosylation; AID 624168; 360,000 compounds, 0.22% hits; Pro5-aDG cells, alpha-DG glycosylation AlphaScreen (IIH6); 0% Pro5, 100% B10-LARGE cell signal; activation, % at 10 µM;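 active = activation of at least 8% versus controls, or a plate z-score of at least 8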;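 also: Pro5 are CHO cells carrying HIG-tagged alpha-DG that lacks glycosylation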
ADAM10 inh: ADAM10 inhibition, QFRET primary screen | inhibition, % at 7 µM | 370,000 compounds, 0.62% hits | recombinant ADAM10, EDANS/DABCYL FRET peptide cleavage, 3 h;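 active = inhibition above a per-campaign cutoff equal to the mean of compounds falling between control-based bounds plus 3 SD, cut at about 20% in these data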;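 also: 0% = DMSO wells while the 100% control is not disclosed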
ADAM17 inh: ADAM17 inhibition, QFRET primary screen | AID 720648 | 370,000 compounds, 0.83% hits | recombinant ADAM17, EDANS/DABCYL FRET peptide cleavage | inhibition, % at 6.95 µM | P78536;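 active = inhibition above the mean of compounds lying between control limits plus 3 SD, set per campaign, cut at about 8.5% in these data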;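 also: 0% = DMSO-only wells as the low control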
Target sequence (P78536 215-824 limits assumed): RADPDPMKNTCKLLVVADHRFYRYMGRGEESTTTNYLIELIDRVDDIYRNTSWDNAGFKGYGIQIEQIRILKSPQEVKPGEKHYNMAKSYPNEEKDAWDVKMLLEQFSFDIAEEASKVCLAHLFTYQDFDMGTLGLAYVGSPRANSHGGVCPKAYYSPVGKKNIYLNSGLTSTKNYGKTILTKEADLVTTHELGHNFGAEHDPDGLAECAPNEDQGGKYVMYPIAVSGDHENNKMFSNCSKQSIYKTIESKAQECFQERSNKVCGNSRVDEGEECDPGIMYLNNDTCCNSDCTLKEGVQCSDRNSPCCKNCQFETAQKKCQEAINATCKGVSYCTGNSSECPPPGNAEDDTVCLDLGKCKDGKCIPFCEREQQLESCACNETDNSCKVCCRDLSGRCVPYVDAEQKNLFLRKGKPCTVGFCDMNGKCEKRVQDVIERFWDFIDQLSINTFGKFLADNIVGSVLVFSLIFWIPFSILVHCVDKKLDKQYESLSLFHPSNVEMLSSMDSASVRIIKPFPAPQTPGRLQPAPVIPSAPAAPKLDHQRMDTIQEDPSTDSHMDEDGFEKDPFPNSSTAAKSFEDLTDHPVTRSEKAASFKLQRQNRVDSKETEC
GRIN3A LBD mod: NR3A (human) ligand-binding domain modulation; NR3A LBD differential scanning fluorimetry, Tm shift; 0% = protein alone, 100% = glycine-bound protein; AID 1259313; 340,000 compounds, 2.5% hits; Tm shift relative to glycine control, % at 25 µM;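 active = melting temperature shift of at least 10% of the positive control shift, at one fixed dose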
FAS-TE inh: blocks the thioesterase domain of human fatty acid synthase; recombinant FAS-TE, OMFH fluorogenic substrate, fluorescence endpoint; inhibition, % at 15 µM; 360,000 compounds, 0.67% hits; AID 602261;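 active = compounds whose normalised, plate-corrected inhibition of enzyme fluorescence in the single-dose primary screen is 50% or more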;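 also: 0% = DMSO with enzyme and 100% = substrate without enzyme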
FAS-TE inh conf: confirmation of human fatty acid synthase thioesterase inhibitors; shares compounds with FAS-TE inh; recombinant FAS-TE, OMFH fluorogenic substrate, fluorescence; 2,300 compounds, 45% hits; inhibition, % at 15 µM;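 active = compounds inhibiting the enzyme by at least 50% at 15 µM in any one of the replicates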;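 also: 0% = enzyme with DMSO only and 100% = wells lacking enzyme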
aDG glyco conf: alpha-DG glycosylation activation, confirmation; shares compounds with aDG glyco up; AID 651671; activation, % at 10 µM (by protocol); 600 compounds, 17% hits; Pro5-aDG cells, IIH6 AlphaLISA; scaled to LARGE-overexpressing B10 cells as 100%;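 active = activation of at least 7% in one or more replicates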;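 also: cells exposed to compound for two days before detection; 0% = DMSO-treated Pro5 cells and 100% = DMSO-treated B10-LARGE cells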
ADAM10 confirm: confirmation of inhibitors of human ADAM10; 2,100 compounds, 1% hits; inhibition, % at 6.95 µM; shares compounds with ADAM10 inh; ADAM10 QFRET peptide cleavage, EDANS fluorescence;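 active = inhibition above about 20% chosen separately for each screening run, limit read from the data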;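 also: 0% = DMSO wells and 100% = marimastat wells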
ADAM17 counter: counter-screen for ADAM10 exosite inhibitors: inhibitors of human ADAM17 | shares compounds with ADAM10 inh | ADAM17 QFRET peptide cleavage, EDANS fluorescence | inhibition, % at 6.95 µM | 2,100 compounds, 0.5% hits | AID 743214;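 active = mean triplicate inhibition above the solvent-only control wells' mean plus 3 SD, cut at about 12% in these data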;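 also: 0% = DMSO wells and 100% = marimastat wells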
Numbers without * were called inactive; i = inactive; · = not tested or not shown.

SMILES	aDG glyco up	ADAM10 inh	ADAM17 inh	GRIN3A LBD mod	FAS-TE inh	FAS-TE inh conf	ADAM10 confirm	ADAM17 counter	others
Cc1ccc(S(=O)(=O)NC(C)C(=O)Nc2ccc3c(c2)OCO3)cc1 (stereo not given)	-0.1	-1.8	-1.9	-1.5	-6.0	·	·	·
Cc1cccc(NC(=O)c2cc([N+](=O)[O-])ccc2Cl)c1O	0.5	0.7	0.3	0.0	46.7	·	·	·
COc1ccc(S(=O)(=O)N(C)C[C@H]2Oc3c(NC(=O)Nc4ccc(C(F)(F)F)cc4)cccc3C(=O)N([C@H](C)CO)C[C@@H]2C)cc1	2.5	·	·	11.4*	61.4*	45.1	·	·
Cc1ccc(S(=O)(=O)Nc2ccc3c(c2)C(=O)N([C@@H](C)CO)C[C@@H](C)[C@@H](CN(C)S(=O)(=O)c2ccccc2)OCCCC[C@H](C)O3)cc1	0.2	22.9*	7.7	·	79.4*	-1.5	6.9	2.4
CN(CCO)c1cc(Sc2nc3ccccc3s2)c2nonc2c1[N+](=O)[O-]	-0.5	14.3	2.9	-6.8	74.1*	74.2*	·	·
CCC[C@@H]1C[C@@H](C(=O)N[C@@H](C2O[C@H](SC)[C@H](O)[C@@H](O)[C@H]2O)[C@H](C)Cl)N(C)C1 (stereo not given in full)	-0.1	·	·	-1.1	-5.6	·	·	·
CCCCCCCCN1C(=O)[C@@H](CC(=O)N2CCC(c3ccccc3)CC2)C[C@@]2(C(=O)OC)C1=C[C@H](COCc1ccccc1)O[C@@H]2C	·	7.7	-0.1	·	·	·	·	·
COc1ccc(C2CC(c3ccccc3)=NN2S(=O)(=O)c2ccc(C)cc2)c(OC)c1 (stereo not given)	-0.2	22.7*	7.1	4.3	58.1*	12.0	7.0	2.1
O=C1OCCN1C(=O)[C@H]1[C@H](c2ccc([N+](=O)[O-])cc2)C(c2cccc(Cl)c2)=NN1c1ccc(Br)cc1	-0.2	23.6*	5.7	7.4	86.6*	6.2	14.2	5.1
COc1cccc(C2Nc3ccccc3C(=O)N2Cc2ccccc2)c1 (stereo not given)	0.1	i	-272.8	1.5	14.3	·	·	·
CC1C(=O)CC(c2ccc([N+](=O)[O-])cc2)NC1c1ccc([N+](=O)[O-])cc1 (stereo not given)	0.3	12.0	-0.7	-0.6	51.5*	-1.4	·	·
Cc1ccc(-c2csc(NC(=O)c3cccc(S(=O)(=O)N4CCN(C)CC4)c3)n2)cc1	1.8	10.2	-2.0	-3.4	16.6	·	·	·
CC(C)Cc1nc(SCC(=O)NCc2ccccc2)n[nH]1	-0.2	7.9	-3.1	-1.0	-6.7	·	·	·
CC(C)C[C@H]1COc2cc(N3CC[C@@H](O)C3)ccc2S(=O)(=O)N1	-0.1	-20.4	-2.3	·	-12.7	·	·	·
Cc1cc(C)c(Cn2cnc(-c3ccc([N+](=O)[O-])cc3)c2)c(C)c1	-0.1	29.2*	-16.1	-4.5	53.8*	52.8*	3.8	1.2
Cc1ccc(NC(=O)C2CCN(S(=O)(=O)c3ccc(C(C)(C)C)cc3)CC2)cc1S(=O)(=O)N1CCOCC1	0.3	3.0	-0.4	-8.6	88.9*	31.2	·	·
CCCN(CC(=O)Nc1cc(Cl)cc(Cl)c1)CC(=O)Nc1ccc(F)c(F)c1F	5.9*	28.4*	12.7*	20.1*	50.8*	34.1	11.7	3.4	aDG glyco conf=0.2
O=C(NC(Cc1c[nH]c2ccccc12)C(=O)Nc1ccc(F)c([N+](=O)[O-])c1)c1cccs1 (stereo not given)	0.1	19.9*	7.5	5.2	63.1*	63.3*	4.5	1.8
CC(=O)Nc1cccc(NC(=O)CSc2nnc(NC(=O)C3CC3)s2)c1	0.2	1.4	1.8	1.5	-5.5	·	·	·
O=C(Cn1c(=O)c2cccn2c2ccccc21)NCCc1ccc(Cl)cc1	0.4	-1.5	-4.6	-0.2	-6.7	·	·	·
CCCc1nc2ccc(NC(C)=O)cc2c(=O)n1Cc1ccc(Cl)cc1	-0.2	-1.1	1.4	0.2	4.0	·	·	·
O=C1NC[C@H](Cc2ccc(O)cc2)N(C[C@@H]2CCCN2C[C@H](Cc2ccccc2)N2C[C@H](Cc3ccccc3)N(CCc3ccccc3)C(=O)C2=O)C1=O	-0.2	-9.2	-0.8	·	3.5	·	·	·
C[C@@]12C(=O)Nc3cc(F)c(F)cc3C(=O)N1[C@H]1c3ccccc3OC[C@@H]1[C@@H]2c1ccccc1	0.0	21.2*	10.1*	0.5	75.9*	44.1*	7.4	4.1
Cc1[nH]n2c(=O)cc(-c3ccc([N+](=O)[O-])cc3)nc2c1-c1ccccc1	0.0	22.8*	8.4	14.2*	58.8*	76.5*	2.3	0.5
Cc1ccc(S(=O)(=O)N(C)C[C@@H]2OCCCC[C@H](C)Oc3ccc(NC(=O)Nc4ccc(F)cc4)cc3C(=O)N([C@H](C)CO)C[C@H]2C)cc1	-0.3	23.3*	8.4	·	62.5*	0.4	7.5	3.0
SMILES	aDG glyco up	ADAM10 inh	ADAM17 inh	GRIN3A LBD mod	FAS-TE inh	FAS-TE inh conf	ADAM10 confirm	ADAM17 counter	others
COc1ccc(S(=O)(=O)N2CCC(C(=O)NCCc3ccc(OC)c(OC)c3)CC2)cc1	-0.1	-5.7	-0.7	·	-3.7	·	·	·
C[C@@H]1CCCCO[C@H](CN(C)S(=O)(=O)c2cccs2)[C@@H](C)CN([C@H](C)CO)C(=O)c2cc(NC(=O)Nc3ccc4c(c3)OCO4)ccc2O1	-0.5	19.9*	5.0	·	59.8*	11.3	4.7	1.5
CCOc1ccc(NC(=O)CN(c2ccc(OC)c(OC)c2)S(=O)(=O)c2ccc(C)cc2)cc1	-0.1	1.9	3.0	5.0	6.1	·	·	·
Cc1ccc(NC(=O)C(C)c2ccc([N+](=O)[O-])cc2)cc1Cl (stereo not given)	2.4	23.6*	6.5	11.8*	59.0*	45.4	4.9	0.8
O=C(NCCCc1ccccc1)c1cccc([N+](=O)[O-])c1	0.0	-5.8	-2.6	-6.5	67.1*	50.8*	·	·
O=C(NCCS(=O)(=O)N1CCN(c2ccccc2F)CC1)c1ccco1	-0.1	3.2	0.5	6.9	-5.6	·	·	·
CCOC(=O)[C@H]1[C@H]2COc3ccc(Cl)cc3[C@@H]2N2C(=O)c3cc(Cl)ccc3NC(=O)[C@@]12C	-0.2	16.2	7.9	-13.8	31.6	·	·	·
COc1ccccc1[C@@H]1C(c2cccc(C)c2)=NN(c2ccc(Br)cc2)[C@H]1C(=O)N1CCOC1=O	4.9*	-278.2	-79.0	-0.7	61.5*	17.1	·	·	aDG glyco conf=-0.2
COc1ccccc1NC(=O)CSc1ncnc2c1oc1ccccc12	0.0	-0.3	-4.5	0.9	7.6	·	·	·
